Experimental findings from PubChem BioAssay (NCI) are described below.

Molecules are shown by their SMILES. About 79,000 compounds went through this panel and 15% of them were active in at least one assay; those are over-represented in the sample as a whole. A number with no mark means an inactive call. Active and inactive are the calls of the source. No stated cut-off is given here; in the data, active means growth inhibition above about 70%; inactive means the rest.

A short description of test [1]: NCI Yeast Anticancer Drug Screen. Data for the rad50 strain (AID 155).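 Further: 0% = growth of vehicle-only cultures of the same strain.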 The conditions noted are these: S. cerevisiae rad50 strain growth inhibition, stronger effect = higher value. The gist of the method: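 Cells are treated with compound, grown, and their growth is then scored against vehicle-only cultures of the same repair-deficient yeast strain.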
Test [2] is described as follows: NCI Yeast Anticancer Drug Screen. Data for the mec2-1 strain (AID 157). The conditions noted are these: S. cerevisiae mec2-1 strain, stronger effect = higher value. A digest of the protocol: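 Mutant yeast (mec2-1) grown with compound; growth inhibition relative to vehicle control reported.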
A short description of test [3]: NCI Yeast Anticancer Drug Screen. Data for the sgs1 mgt1 strain (AID 161).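 Further: 0% = growth of cultures given vehicle only.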 As to conditions: S. cerevisiae sgs1 mgt1 strain, stronger effect = higher value. The gist of the method: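 Growth of a repair-deficient yeast mutant was monitored after compound treatment and expressed as inhibition relative to vehicle-treated cultures.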
Test [4] in a line: NCI Yeast Anticancer Drug Screen. Data for the cln2 rad14 strain (AID 165).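 Further: 0% = growth equal to vehicle treated cultures.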 As to conditions: S. cerevisiae cln2 rad14 strain, stronger effect = higher value. The gist of the method:
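Readout is yeast growth inhibition versus vehicle-treated controls, using a strain with cln2 and rad14 alterations exposed to compound.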

Test [5] is described as follows: NCI Yeast Anticancer Drug Screen. Data for the bub3 strain (AID 167). As to conditions: S. cerevisiae bub3 mutant strain, stronger effect = higher value. The gist of the method:
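Part of a panel of yeast mutants defective in DNA damage repair or cell cycle regulation. Each strain is grown with compound, and inhibition is calculated relative to solvent-treated cultures.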

Test [6] can be described thus: NCI Yeast Anticancer Drug Screen. Data for the mlh1 rad18 strain (AID 175). As to conditions: S. cerevisiae mlh1 rad18 strain growth inhibition, stronger effect = higher value. A digest of the protocol: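 Genetically defined yeast (DNA repair-deficient) exposed to compounds; growth inhibition determined relative to vehicle.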
Setting [7] is: at 5.0 µM (retest, dose inferred, filed as 0.5).
The mark [8] stands for this setting: at 50.0 µM (retest, dose inferred, filed as 5.0).

For `CCC[CH2][Sn]([CH2]CCC)([O]C(=O)c1cc(F)ccc1F)[O][Sn]([CH2]CCC)([CH2]CCC)[O]C(=O)c1cc(F)ccc1F`, the growth inhibition was 83% (active) in test [1] (setting [7]); 94% (active) in test [1] (setting [8]); 65.3% in test [1] (at 50.0 µM); 87% (active) in test [2] (setting [7]); 97% (active) in test [2] (setting [8]); 69.3% in test [2] (at 50.0 µM). The growth inhibition in test [3] (setting [7]) was 85% (active); in test [3] (setting [8]) it was 96% (active); in test [3] (at 50.0 µM) it was 63.2%; in test [4] (setting [7]), 74% (active); in test [4] (setting [8]), 90% (active); in test [4] (at 50.0 µM), 57.5%. Further, the growth inhibition in test [5] (setting [7]) was 93% (active); in test [5] (setting [8]), 97% (active); in test [5] (at 50.0 µM) it was 81% (active); in test [6] (setting [7]), 89% (active); in test [6] (setting [8]), 96% (active); in test [6] (at 50.0 µM), 85.9% (active).

For `C/C(=N\NC(=S)N1CCN(C2CCCCCC2)CC1)c1ccccn1`, the growth inhibition in test [1] (setting [7]) was -4%; in test [1] (setting [8]) it was 99% (active); in test [1] (at 50.0 µM), 50.5%; in test [2] (setting [7]), -6%; in test [2] (setting [8]), 99% (active); in test [2] (at 50.0 µM) it was 65.3%. Further, the growth inhibition in test [3] (setting [7]) was -4%; in test [3] (setting [8]), 99% (active); in test [3] (at 50.0 µM) it was 26.1%; in test [4] (setting [7]) it was 8%; in test [4] (setting [8]), 99% (active); in test [4] (at 50.0 µM), 42%. Besides, the growth inhibition in test [5] (setting [7]) is -17%; in test [5] (setting [8]), 99% (active); in test [5] (at 50.0 µM), 19.4%; in test [6] (setting [7]), 14%; in test [6] (setting [8]) it was 99% (active); in test [6] (at 50.0 µM) it was 40%.

As for `Cc1nc2ccc3c(ccc4nc(C)c(N=Nc5ccc(C(=N)N)cc5)c(O)c43)c2c(O)c1N=Nc1ccc(C(=N)N)cc1`, the growth inhibition is 5% in test [1] (setting [7]); 89% (active) in test [1] (setting [8]); 93.8% (active) in test [1] (at 50.0 µM); 0% in test [2] (setting [7]); 95% (active) in test [2] (setting [8]); 95.6% (active) in test [2] (at 50.0 µM). Moreover, the growth inhibition is -1% in test [3] (setting [7]); 70% (active) in test [3] (setting [8]); 85.2% (active) in test [3] (at 50.0 µM); -4% in test [4] (setting [7]); 81% (active) in test [4] (setting [8]); 87% (active) in test [4] (at 50.0 µM). Besides, the growth inhibition was -6% in test [5] (setting [7]); 58% in test [5] (setting [8]); 93.3% (active) in test [5] (at 50.0 µM); 2% in test [6] (setting [7]); 77% (active) in test [6] (setting [8]); 90.7% (active) in test [6] (at 50.0 µM).

For `CC(C)C(Sc1nc(-c2ccccc2)c(-c2ccccc2)[nH]1)c1n[nH]c(=S)n1-c1ccccc1` (stereo not given), the growth inhibition in test [1] (setting [7]) is -1%; in test [1] (setting [8]), 97% (active); in test [1] (at 50.0 µM), 95.8% (active); in test [2] (setting [7]), 12%; in test [2] (setting [8]), 98% (active); in test [2] (at 50.0 µM), 97.1% (active). Besides, the growth inhibition is -13% in test [3] (setting [7]); 98% (active) in test [3] (setting [8]); 96.8% (active) in test [3] (at 50.0 µM); -24% in test [4] (setting [7]); 97% (active) in test [4] (setting [8]); 94.3% (active) in test [4] (at 50.0 µM). For the same compound, the growth inhibition in test [5] (setting [7]) is -1%; in test [5] (setting [8]), 98% (active); in test [5] (at 50.0 µM) it was 96.9% (active); in test [6] (setting [7]), -3%; in test [6] (setting [8]), 97% (active); in test [6] (at 50.0 µM), 95.9% (active).

Take `NCCSC1(O)C(=O)c2ccccc2C1=O`: the growth inhibition is 35% in test [1] (setting [7]); 92% (active) in test [1] (setting [8]); 94.4% (active) in test [1] (at 50.0 µM); 18% in test [2] (setting [7]); 72% (active) in test [2] (setting [8]); 65.7% in test [2] (at 50.0 µM). The growth inhibition in test [3] (setting [7]) is -4%; in test [3] (setting [8]), 64%; in test [3] (at 50.0 µM), 56.1%; in test [4] (setting [7]), -3%; in test [4] (setting [8]), 46%; in test [4] (at 50.0 µM), 59.3%. Also, the growth inhibition is -3% in test [5] (setting [7]); 43% in test [5] (setting [8]); 48.5% in test [5] (at 50.0 µM); 0% in test [6] (setting [7]); 70% (active) in test [6] (setting [8]); 75.2% (active) in test [6] (at 50.0 µM).

`CN(C)/N=C1\CC(c2ccccc2)C(C#N)(C#N)C1(C#N)C#N` (stereo not given): the growth inhibition is 41% in test [1] (setting [7]); 99% (active) in test [1] (setting [8]); 89.3% (active) in test [1] (at 50.0 µM); 51% in test [2] (setting [7]); 100% (active) in test [2] (setting [8]); 89% (active) in test [2] (at 50.0 µM). The growth inhibition in test [3] (setting [7]) was 42%; in test [3] (setting [8]), 100% (active); in test [3] (at 50.0 µM), 88.5% (active); in test [4] (setting [7]), 39%; in test [4] (setting [8]) it was 99% (active); in test [4] (at 50.0 µM) it was 88.5% (active). Also, the growth inhibition in test [5] (setting [7]) was 56%; in test [5] (setting [8]) it was 100% (active); in test [5] (at 50.0 µM), 89.6% (active); in test [6] (setting [7]), 51%; in test [6] (setting [8]), 99% (active); in test [6] (at 50.0 µM) it was 91.5% (active).

In the case of `CCC(=C(c1ccc(OCCN(C)C)cc1)c1cccc(O)c1)c1ccccc1` (mixture of isomers), the growth inhibition in test [1] (setting [7]) is 34%; in test [1] (setting [8]), 97% (active); in test [1] (at 50.0 µM) it was 86% (active); in test [2] (setting [7]) it was 10%; in test [2] (setting [8]) it was 99% (active); in test [2] (at 50.0 µM), 62%. Besides, the growth inhibition is 44% in test [3] (setting [7]); 98% (active) in test [3] (setting [8]); 96.5% (active) in test [3] (at 50.0 µM); 34% in test [4] (setting [7]); 97% (active) in test [4] (setting [8]); 76.9% (active) in test [4] (at 50.0 µM). Further, the growth inhibition was 23% in test [5] (setting [7]); 99% (active) in test [5] (setting [8]); 76.5% (active) in test [5] (at 50.0 µM); 64% in test [6] (setting [7]); 98% (active) in test [6] (setting [8]); 94% (active) in test [6] (at 50.0 µM).

For `C=CCc1ccc2c(C)cc[n+](C)c2c1O`, the growth inhibition was 12% in test [1] (setting [7]); 99% (active) in test [1] (setting [8]); 100% (active) in test [1] (at 50.0 µM); 19% in test [2] (setting [7]); 99% (active) in test [2] (setting [8]); 99.2% (active) in test [2] (at 50.0 µM). In addition, the growth inhibition in test [3] (setting [7]) was 21%; in test [3] (setting [8]) it was 99% (active); in test [3] (at 50.0 µM), 99% (active); in test [4] (setting [7]), -17%; in test [4] (setting [8]), 99% (active); in test [4] (at 50.0 µM), 99.5% (active). In addition, the growth inhibition in test [5] (setting [7]) was 1%; in test [5] (setting [8]), 99% (active); in test [5] (at 50.0 µM), 99.1% (active); in test [6] (setting [7]), 23%; in test [6] (setting [8]), 99% (active); in test [6] (at 50.0 µM), 98.8% (active).

For `COc1ccc(-c2c(-c3ccccc3)c(C)nc3nc(SC)nc(SC)c23)cc1OC`, the growth inhibition in test [1] (setting [7]) was 24%; in test [1] (setting [8]), 95% (active); in test [1] (at 50.0 µM) it was 95% (active); in test [2] (setting [7]), 0%; in test [2] (setting [8]), 96% (active); in test [2] (at 50.0 µM), 95% (active). Further, the growth inhibition in test [3] (setting [7]) is 12%; in test [3] (setting [8]), 97% (active); in test [3] (at 50.0 µM) it was 94.2% (active); in test [4] (setting [7]), -2%; in test [4] (setting [8]) it was 92% (active); in test [4] (at 50.0 µM), 94.7% (active). Moreover, the growth inhibition is -20% in test [5] (setting [7]); 94% (active) in test [5] (setting [8]); 94.6% (active) in test [5] (at 50.0 µM); 2% in test [6] (setting [7]); 96% (active) in test [6] (setting [8]); 94.6% (active) in test [6] (at 50.0 µM).

Turning to `CC(=O)Oc1c(O)c2ccccc2c2ccccc12`, the growth inhibition in test [1] (setting [7]) was 6%; in test [1] (setting [8]), 93% (active); in test [1] (at 50.0 µM), 99.5% (active); in test [2] (setting [7]), -5%; in test [2] (setting [8]) it was 97% (active); in test [2] (at 50.0 µM), 99.2% (active). For the same compound, the growth inhibition was 2% in test [3] (setting [7]); 83% (active) in test [3] (setting [8]); 99.3% (active) in test [3] (at 50.0 µM); -11% in test [4] (setting [7]); 95% (active) in test [4] (setting [8]); 97.5% (active) in test [4] (at 50.0 µM). Further, the growth inhibition in test [5] (setting [7]) is 5%; in test [5] (setting [8]) it was 96% (active); in test [5] (at 50.0 µM), 99.5% (active); in test [6] (setting [7]), -4%; in test [6] (setting [8]), 92% (active); in test [6] (at 50.0 µM), 98.9% (active).
